Measured values from PubChem BioAssay (NCATS).
Records with an inconclusive call do not appear. The source made the active and inactive calls. Calls come from the whole dose curve; as a rule, active = well fitted inhibition curve with a large enough effect; inconclusive = small, poorly fitted or top-dose-only effect; inactive = no such curve, though single readings can be large or run the other way.

Each molecule was assayed on Zika virus NS2B-NS3 protease (unlinked complex) (assay: Primary screen GU Rhodamine qHTS for Zika virus inhibitors: Unlinked NS2B-NS3 protease assay (AID 1347159; note: nearly all actives have a fitted effect of over 60% in size)). Details: Recombinant ZIKV NS2B-NS3 protease, Rhodamine110 substrate fluorescence; series mostly up to 107 µM; activity change, negative = inhibition: at the top concentration.
Summary of the method: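 A qHTS format was used, with compound concentrations ranging up to 114 microM. Each compound was preincubated with 25 nM NS2B-NS3 protease, and the substrate was then added at 1.5 microM. Curves were fitted with a 4-parameter Hill model.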
% is set by controls: 0 for no effect and ±100 for the full control effect; potency is the fitted concentration of half-maximal effect.

Compound	activity change, negative = inhibition	Potency
Cc1c(C)c(NCC(=O)N(C)C2CCN(Cc3ccc(C(N)=O)cc3)CC2)c(C)c(C)c1N	11.8% (inactive)	–
Cc1cc(Cn2cnc3c2CC(C(=O)O)N(C(=O)C(c2ccccc2)c2ccccc2)C3)ccc1N(C)C (stereo unspecified)	-12.7% (inactive)	–
COC(=O)C1C(c2ccc(O)cc2)C(C(=O)O)C1c1ccc(O)cc1 (stereo unspecified)	16.9% (inactive)	–
C/C=C(/C)C(=O)O[C@H]1C[C@]2(C)O[C@@H]2[C@@H](OC(C)=O)[C@@]2(C)CC[C@@](O)(C(C)C)[C@H]12	-6.61% (inactive)	–
O=C(OCC1OC(Oc2ccc(O)cc2COC(=O)C2(O)C(O)CCC(=O)C2OC(=O)C2C=CCC2)C(OC(=O)C2C=CCC2)C(O)C1O)C1C=CCC1 (stereo unspecified)	0.949% [at 32.5 µM] (inactive)	–
CC[C@H]1OC(=O)[C@H](C)[C@@H](O[C@H]2C[C@@](C)(OC)[C@@H](O)[C@H](C)O2)C(C)[C@@H](O[C@@H]2O[C@H](C)C[C@H](N(C)C)[C@H]2O)[C@](C)(O)C[C@@H](C)CN(C)[C@H](C)[C@@H](O)[C@]1(C)O (stereo partly specified)	4.9% (inactive)	–
CC(C)=CCc1c(O)cc2oc3cc(C)cc(O)c3c2c1C	–	20 µM (active)
CC1(C)C2CC[C@@]34CC(CC[C@H]3[C@]2(C)CC[C@@H]1O[C@@H]1O[C@H](CO)[C@@H](O)[C@H](O)[C@H]1O)[C@](C)(O)C4 (stereo partly specified)	7.26% [at 57.1 µM] (inactive)	–
COc1cc(O[C@@H]2O[C@H](CO[C@H]3OC[C@](O)(CO)[C@H]3O)[C@@H](O)[C@H](O)[C@H]2O)cc(OC)c1O	25% [at 57.1 µM] (inactive)	–
Cc1nc2cc(-c3cc(F)cc(C#N)c3)ccc2s1	-1.2% (inactive)	–
CC(=O)O[C@@H]1C(=O)C(C)=C(CCC(C)CC(=O)O)[C@@]2(C)CCCC(C)(C)C12 (stereo partly specified)	-6.15% (inactive)	–
COc1cc(C2OCC3(O)C(c4ccc(O[C@@H]5O[C@H](CO)[C@@H](O)[C@H](O)[C@H]5O)c(OC)c4)OCC23O)ccc1O (stereo partly specified)	2.02% [at 57.1 µM] (inactive)	–
CC1CCC23COC(=O)C2=CC(O)CC3C1(C)CCc1ccoc1 (stereo unspecified)	-12.6% (inactive)	–
C/C=C(\C)C(=O)OC[C@H]1O[C@@H](O[C@H]2[C@@H](O[C@H]3O[C@H](CO)[C@@H](O)[C@H](O)[C@H]3O[C@@H]3O[C@H](CO)[C@@H](O)[C@H](O)[C@H]3O)O[C@H](COC(=O)/C(C)=C/C)[C@@H](O)[C@@H]2O)[C@H](O)[C@@H](O)[C@@H]1O	4.08% [at 32.5 µM] (inactive)	–
FC(F)(F)c1nnc2c(Sc3ccccc3)nc3ccc(Cl)cc3n12	0.809% (inactive)	–
COC(=O)C1=C[C@@H](O)[C@@H](O)[C@H](O[C@@H]2O[C@H](CO)[C@@H](O)[C@H](O)[C@H]2OC(=O)/C=C/c2ccccc2)C1	16.4% [at 57.1 µM] (inactive)	–
O=C(O)c1ccncc1Nc1nn(CCN2CCC(F)(F)CC2)c2ccc(F)cc12	0% (inactive)	–
CC(=O)N[C@H]1[C@H](O[C@H]2CC[C@]3(C)C4CC=C5[C@@H]6CC(C)(C)CC[C@]6(C(=O)O)[C@H](O)C[C@@]5(C)[C@]4(C)CC[C@H]3C2(C)C)O[C@H](CO)[C@@H](O)[C@@H]1O (stereo partly specified)	12.8% [at 32.5 µM] (inactive)	–
C=C1C2(C)CC3C4(C)OC(C5OC56C4=CC(=O)OC6(C)C)C3(C)C13C(=O)OC(C)C3(O)C2=O (stereo unspecified)	4.32% [at 57.1 µM] (inactive)	–
COc1c(O[C@@H]2O[C@H](CO)[C@@H](O)[C@H](O)[C@H]2O)c(CCC(=O)O)cc2ccoc12	4.25% (inactive)	–
O=C(O)c1ccnc2cc(-c3nc4ccccc4n3CCN3CCCCC3)sc12	22.5% (inactive)	–
COC(=O)C(Cc1ccccc1)NC(=O)c1ccccc1 (stereo unspecified)	0.887% (inactive)	–
CC1(C)CC[C@]2(C(=O)O[C@@H]3O[C@H](CO)[C@@H](O)[C@H](O)[C@H]3O)CC[C@]3(C)C(=CCC4[C@@]5(C)C[C@@H](O)[C@H](O)[C@@](C)(CO)C5[C@H](O)C[C@]43C)C2C1 (stereo partly specified)	55.3% [at 32.5 µM] (inactive)	–
Cc1oc2nc3c(c(NC(=O)CN4CCCC4=O)c2c1C)CCCC3	5.7% (inactive)	–
COc1cc(O)c2c(c1Cl)CC(C)OC2=O (stereo unspecified)	5.58% (inactive)	–
CN(C)CCC[C@]1(c2ccc(F)cc2)OCc2cc(C#N)ccc21	21.6% (inactive)	–
